Results reported in PubChem BioAssay (NCI).
Where “and” joins values, the source holds several entries; their conditions need not be identical. Identical values can stand only once. About 83,000 compounds went through this panel and 20% of them were active in at least one assay; those are over-represented in the sample as a whole.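 Testing used 96-well plates and a 48-hour single-concentration exposure. Example: -40 means 40% of the starting cells died.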 Calls of active or inactive are those of the source. The calls were made as follows: active = growth percent below 10; inactive = the rest.

Assays:
Assay in all cases: NCI-60 one-dose screen, 48 h (100 = growth as untreated, 0 = no growth, -100 = all killed)
Conditions in all cases: 10 µM unless noted
[1] = test system: NCI-H23 lung
[2] = test system: NCI-H226 lung
[3] = test system: NCI-H322M lung
[4] = test system: HOP-62 NSCLC
[5] = test system: NCI-H460 lung
[6] = test system: HOP-92 NSCLC
[7] = test system: NCI-H522 lung
[8] = test system: A549/ATCC NSCLC
[9] = test system: 786-0 renal
[10] = test system: COLO 205 colon
[11] = test system: DU-145 prostate
[12] = test system: K-562 leukemia
[13] = test system: MALME-3M melanoma
[14] = test system: MDA-MB-231 breast
[15] = test system: RXF 393 renal
[16] = test system: SF-268 CNS
[17] = test system: SF-295 CNS
[18] = test system: SF-539 CNS
[19] = test system: UACC-257 melanoma
[20] = test system: M14 melanoma

Measured: growth

CC(Sc1ccccc1)C(=O)O (centres undefined)
inactive: [1] 96% | [2] 99.3% | [3] 109% | [4] 83.4% | [5] 111% | [6] 97% | [7] 102% | [8] 99.3% | [9] 118% | [10] 143% | [11] 107% | [12] 152% | [13] 67.5% | [14] 93.2% | [15] 94.2% | [16] 105% | [17] 91.8% | [18] 103% | [19] 103% | [20] 95.2%

CCN1CCN(CC(=O)Nc2nc3ccc(NCc4ccc(C)cc4)cc3s2)CC1
inactive: [1] 72.6% | [2] 72% | [3] 87.6% | [4] 78.5% | [5] 44.5% | [6] 39% | [7] 93.7% | [8] 73.4% | [9] 68% | [10] 16.3% | [11] 84.3% | [14] 59.1% | [15] 56.1% | [16] 73.5% | [17] 88.2% | [18] 22.2% | [19] 34%
active: [12] -0.543% | [13] -41.5% | [20] -44%

CC(C)(C)c1cc(C(C)(C)c2ccccc2)cc(Cc2cc(C(C)(C)c3ccccc3)cc(C(C)(C)C)c2O)c1O
inactive: [1] 108% | [2] 90.9% | [3] 97.1% | [4] 108% | [5] 105% | [6] 55.1% | [7] 79.2% | [8] 101% | [9] 103% | [10] 123% | [11] 123% | [12] 48% | [13] 97.4% | [14] 105% | [15] 95.5% | [16] 98.4% | [17] 116% | [18] 101% | [19] 105% | [20] 116%

CCOC(=O)C(=CCC(C)C)C(=O)OCC
inactive: [1] 93.1% | [2] 93.4% | [3] 104% | [4] 89% | [5] 106% | [6] 89.3% | [7] 104% | [8] 104% | [9] 95.9% | [10] 116% | [11] 99.3% | [12] 125% | [13] 120% | [14] 99.6% | [15] 113% | [16] 94.9% | [17] 120% | [18] 95.7% | [19] 110% | [20] 95.7%

N=C(N)SCc1c2ccccc2c(CSC(=N)N)c2ccccc12
inactive: [1] 54.4% | [2] 71.2% | [3] 103% | [4] 55.5% | [5] 34.4% | [6] 32.2% | [7] 31.2% | [8] 65.9% | [9] 47.7% | [10] 66.1% | [11] 63.9% | [12] 35.3% | [13] 71.3% | [14] 103% | [15] 99.7% | [16] 55.5% | [17] 66.7% | [18] 84% | [19] 119% | [20] 68.4%

CCN(c1cc(-c2ccc(CN3CCC(/C=C/S(=O)(=O)c4ccccc4)CC3)cc2)cc(C(=O)NCc2c(C)cc(C)[nH]c2=O)c1C)C1CCOCC1
inactive: [1] 81.4% | [2] 78.3% | [3] 85.1% | [4] 82.8% | [5] 83.8% | [6] 24.3% | [7] 77.7% | [8] 66.1% | [9] 71.1% | [10] 99.8% | [11] 78.9% | [12] 40.6% | [13] 67% | [14] 67.3% | [15] 17.7% | [16] 66.5% | [17] 84.8% | [18] 59.3% | [19] 75.4% | [20] 85.1%

COc1cc(C=O)ccc1Oc1ccc([N+](=O)[O-])cc1[N+](=O)[O-]
inactive: [1] 95.6% | [2] 99.9% | [3] 104% | [4] 94.2% | [5] 104% | [6] 78.8% | [7] 94.3% | [8] 88.4% | [9] 102% | [10] 108% | [11] 110% | [12] 97.3% | [13] 114% | [14] 104% | [15] 111% | [16] 102% | [17] 108% | [18] 107% | [19] 90% | [20] 102%

COC(=O)c1nc(-c2ccccc2)oc1S(=O)(=O)N(C)CCO
inactive: [1] 90.9% | [2] 90.8% | [3] 94.6% | [4] 103% | [5] 105% | [6] 41.7% | [7] 32.7% | [8] 91.2% | [9] 57.9% | [10] 48% | [11] 65.4% | [12] 22.2% | [13] 69.6% | [14] 78.3% | [15] 64.8% | [16] 92.3% | [17] 104% | [18] 68.7% | [19] 63.8% | [20] 41.1%

CC[C@@H]1NC(=O)[C@H]([C@H](O)[C@H](C)C/C=C/c2ccc(CN3C(=O)C(C)=C(C)C3=O)cc2)N(C)C(=O)[C@H](C(C)C)N(C)C(=O)[C@H](CC(C)C)N(C)C(=O)[C@H](CC(C)C)N(C)C(=O)[C@@H](C)NC(=O)[C@H](C)NC(=O)[C@H](CC(C)C)N(C)C(=O)[C@H](C(C)C)NC(=O)[C@H](CC(C)C)N(C)C(=O)CN(C)C1=O
inactive: [1] 82.6% | [2] 65% | [3] 65.7% | [4] 70.7% | [5] 80.7% | [6] 68.8% | [7] 61.9% | [8] 58.1% | [9] 97.6% | [10] 72.8% | [11] 73.9% | [12] 70% | [13] 88.2% | [14] 71.5% | [15] 80% | [16] 71% | [17] 69.4% | [18] 86.9% | [19] 69.4% | [20] 60%

Clc1ccc(Nc2nc(Nc3ccc(Cl)cc3)nc(Nc3ccc(-c4cc(-c5cccc(Cl)c5)on4)cc3)n2)cc1
inactive: [1] 88.1% | [2] 99.9% | [3] 85.2% | [4] 115% | [5] 96.1% | [6] 60.4% | [7] 88.5% | [8] 91.3% | [9] 94.6% | [10] 90.9% | [11] 110% | [12] 85.9% | [13] 128% | [14] 81.3% | [15] 39.3% | [16] 87.7% | [17] 102% | [18] 102% | [19] 108% | [20] 94.8%

O=S(=O)(Nc1cc(Sc2cccc3cccnc23)c(O)c2ccccc12)c1ccc(F)cc1
active: [5] 4.76% | [6] 4.76% | [7] -48.7% | [9] 2.18% | [10] -64.6% | [11] -25.4% | [12] -20.1% | [13] -14% | [15] -5.08% | [16] 8.15% | [18] -15.6% | [19] -24.8% | [20] -42.8%
inactive: [1] 17.7% | [2] 44.3% | [3] 31.7% | [4] 44.7% | [8] 11.9% | [14] 19.6% | [17] 22.1%

COC(=O)c1[nH]nc(OC)c1C1(C(C#N)c2nc3ccccc3s2)CCCc2ccccc21 (centres undefined)
inactive: [1] 97.5% | [2] 84.9% | [3] 99.6% | [4] 85% | [5] 99% | [6] 72.9% | [7] 98.4% | [8] 96.2% | [9] 101% | [10] 103% | [11] 108% | [12] 92.4% | [13] 101% | [14] 79.9% | [15] 117% | [16] 101% | [17] 97.5% | [18] 106% | [19] 101% | [20] 95.2%

Cc1ccc(Nc2nc(-c3cc(O)c(C)c(C)c3O)cs2)cc1
inactive: [1] 90.4% | [2] 90.2% | [3] 102% | [4] 99.9% | [5] 104% | [6] 98.2% | [7] 65.8% | [8] 88.1% | [9] 118% | [10] 116% | [11] 97.3% | [12] 66.5% | [13] 109% | [14] 104% | [15] 99.3% | [16] 92.3% | [17] 101% | [18] 96.6% | [19] 104% | [20] 96.6%

COc1cc2c(cc1OCCCOC1=C=C=C(c3ccc4c(c3)c3cc(-c5ccc(OCCCOc6cc7c(cc6OC)C(=O)N6CCC[C@H]6C=N7)cc5)ccc3n4S(=O)(=O)c3ccc(C)cc3)C=C1)N=C[C@@H]1CCCN1C2=O
inactive: [1] 36.7% | [2] 22.8% | [3] 216% | [4] 116% and 54.5% | [5] 15.5% | [6] 69.3% | [8] 56.4% | [10] 49% | [13] 240% | [14] 23.3% | [18] 13.3% | [19] 52.6% | [20] 22.2%
115% (inactive) and 1.63% (active): [9]
active: [7] -8.9% | [11] -66.5% | [12] 8.45% | [16] -41.8% | [17] -26%
